About 83,000 compounds went through this panel and 20% of them were active in at least one assay; those are over-represented in the sample as a whole.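 Method: cells in 96-well plates; compound added at one concentration; 48 h incubation; percent growth measured; values under 10 scored active.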 Unmarked numbers belong to inactive results. The source made the active and inactive calls.
Assays:
Assay in all cases: NCI-60 one-dose screen, 48 h (100 = growth as untreated, 0 = no growth, -100 = all killed)
Settings in all cases: 10 µM unless noted
NCI-H23 lung = test system: NCI-H23 lung
NCI-H226 lung = test system: NCI-H226 lung
NCI-H322M lung = test system: NCI-H322M lung
HOP-62 NSCLC = test system: HOP-62 NSCLC
NCI-H460 lung = test system: NCI-H460 lung
HOP-92 NSCLC = test system: HOP-92 NSCLC
NCI-H522 lung = test system: NCI-H522 lung
A549/ATCC NSCLC = test system: A549/ATCC NSCLC
786-0 renal = test system: 786-0 renal
COLO 205 colon = test system: COLO 205 colon
DU-145 prostate = test system: DU-145 prostate
K-562 leukemia = test system: K-562 leukemia
MALME-3M melanoma = test system: MALME-3M melanoma
MDA-MB-231 breast = test system: MDA-MB-231 breast
RXF 393 renal = test system: RXF 393 renal
SF-268 CNS = test system: SF-268 CNS
SF-295 CNS = test system: SF-295 CNS
SF-539 CNS = test system: SF-539 CNS
UACC-257 melanoma = test system: UACC-257 melanoma
M14 melanoma = test system: M14 melanoma

Row | Compound | growth (NCI-H23 lung) | growth (NCI-H226 lung) | growth (NCI-H322M lung) [%] | growth (HOP-62 NSCLC) | growth (NCI-H460 lung) | growth (HOP-92 NSCLC) [%] | growth (NCI-H522 lung) [%] | growth (A549/ATCC NSCLC) | growth (786-0 renal) | growth (COLO 205 colon) | growth (DU-145 prostate) | growth (K-562 leukemia) | growth (MALME-3M melanoma) | growth (MDA-MB-231 breast) [%] | growth (RXF 393 renal) | growth (SF-268 CNS) [%] | growth (SF-295 CNS) [%] | growth (SF-539 CNS) | growth (UACC-257 melanoma) | growth (M14 melanoma)
1 | C=C(C)[C@@H]1CC[C@]2(C(=O)N3CCN(CC)CC3)CC[C@]3(C)[C@H](CC[C@@H]4[C@@](C)(CCC(=O)N5CCN(CC)CC5)[C@H](C(=C)C)CC[C@]43C)[C@@H]12 | 74.4% | 79.6% | 89 | 88.7% | 25.1% | 52.2 | 77.9 | 57.4% | 0.392% (active) | 61.1% | 70.8% | 30.4% | 43.2% | 58.6 | 48.8% | 76.9 | 47.8 | 66% | 18.6% | 35.8%
2 | NC1=C(C/C(N)=N\O)C(c2ccccc2Cl)c2c(ccc3ccccc23)O1 (stereo not given) | 86.9% | 89.4% | 96.4 | 78.2% | 87.8% | 75.7 | 55.4 | 87.3% | 93.4% | 118% | 106% | 22.8% | 58.5% | 86.9 | 86.4% | 82.2 | 66.7 | 83.6% | 96.1% | 59.8%
3 | CC(C)/C=C/CC[C@](C)(O)[C@H]1CC[C@]2(C)[C@@H]1CC[C@@H]1[C@@]3(C)C/C(=C/c4cccc(C(F)(F)F)c4)C(=O)C(C)(C)[C@@H]3CC[C@]12C | 96.3% | 94.9% | 105 | 103% | 98.6% | 92.7 | 96.2 | 85% | 101% | 113% | 96.8% | 86.2% | 100% | 88.9 | 105% | 93.3 | 101 | 97.6% | 95.2% | 91.5%
4 | CC1(C)C(=O)/C(=C\c2cccnc2)C[C@]2(C)[C@H]3CC[C@@H]4[C@@H](C(=O)/C=C/c5ccncc5)CC[C@@]4(C)[C@]3(C)CC[C@@H]12 | 5.99% (active) | 1.56% (active) | 39.9 | 2.07% (active) | 23.7% | 16.1 | 30.1 | 1.98% (active) | -55.7% (active) | 12.3% | -1.7% (active) | 3.14% (active) | 0.438% (active) | 16.8 | -84.2% (active) | 27.3 | 15.9 | 1.24% (active) | 49.3% | -13% (active)
5 | O=C1c2ccccc2NC(c2cn(-c3ccccc3)nc2-c2cccnc2)N1Cc1ccccc1 (stereo not given) | 92.3% | 109% | 93 | 111% | 108% | 93.4 | 78.4 | 102% | 89.9% | 121% | 101% | 96.8% | 119% | 94.3 | 97.6% | 84.8 | 92 | 95.6% | 123% | 106%
6 | Cc1cc(N(CCCNc2ccnc3cc(Cl)ccc23)Cc2ccco2)nc(N2CCN(C)CC2)n1 | 66% | 88.3% | 64.2 | 48.2% | 28.4% | 79.9 | 82.1 | 45% | 59% | -21.2% (active) | 55.6% | 12.9% | -49.6% (active) | 14.4 | 35.9% | 56.1 | 57.1 | -62.9% (active) | -63.2% (active) | -82.5% (active)
7 | Cc1ccc(NC2CC(=O)N(c3c(C)cc(C)cc3C)C2=O)c(C)c1 (stereo not given) | 108% | 109% | 101 | 110% | 108% | 94.5 | 98.6 | 102% | 105% | 123% | 105% | 98.2% | 97.7% | 103 | 124% | 101 | 111 | 102% | 99.6% | 107%
8 | Cc1cccc(C)c1NC(=O)CSC(=S)N1CCCCC1 | 88.7% | 109% | 82.7 | 107% | 106% | 107 | 92 | 101% | 92.6% | 109% | 108% | 87.5% | 88.4% | 119 | 111% | 96 | 101 | 99.5% | 102% | 102%
9 | C=C(C)[C@@H]1CC[C@]2(/C=N/Nc3ccncc3)CC[C@]3(C)[C@H](CC[C@@H]4[C@@]5(C)CCCNC(C)(C)[C@@H]5CC[C@]43C)[C@@H]12 | 85.9% | 87.7% | 102 | 94.7% | 86.6% | 55.6 | 94.8 | 78% | 99.8% | 42.2% | 95.7% | 7.55% (active) | 80.3% | 101 | 96.3% | 97.2 | 99.1 | 88.7% | 94.7% | 79.4%
10 | CC(C)(C)c1ccc(OCCCCCCCN2CCNCC2)cc1 | 51.9% | 70.3% | 53.6 | 54% | -14.9% (active) | 33.3 | 72.9 | 44.9% | 23.9% | -60.9% (active) | 45.6% | 0.406% (active) | -50.4% (active) | 19.3 | 28.2% | 59.5 | 17.3 | 67.3% | 48.2% | 45.2%
11 | CCSc1ncnc2c1ncn2C1OC(CO)C(O)C1O (stereo not given) | 24.6% | 62.9% | 42.6 | 21.1% | 14.9% | 33 | 19.5 | 14.6% | 24.1% | 20.8% | 22.7% | 15.9% | 53.5% | 64.4 | 36.7% | 19.4 | 31.4 | 25.3% | 59.6% | 29.6%
12 | CCCCn1c(-c2ccc(O)cc2)cn2c3c(=O)[nH]c(=O)n(C)c3nc12 | 82.2% | 85% | 119 | 82% | 68.6% | 43.1 | 30.9 | 75% | 88.8% | 89.9% | 101% | 34.3% | 90.7% | 66.5 | 74.9% | 86.3 | 78.1 | 74.9% | 79.1% | 54.1%
13 | CC(C)(C)c1nc(-c2ccc(O)c(O)c2)cs1 | 68.8% | 93.7% | 93.2 | 66.7% | 33.1% | 61.3 | 21 | 55.7% | 77.5% | 92.6% | 66.3% | 50% | 86.8% | 54.3 | 72% | 67.1 | 61.6 | 57.7% | 76.2% | 43.2%
14 | C=CC(=O)N[C@H](Cc1ccc(-c2cc(Cl)cc(Cl)c2)cc1)[C@H](O)[C@@H](O)C(=O)O | 93.6% | 71.3% | 100 | 87.3% | 94.9% | 84.4 | 59.1 | 72% | 92.2% | 91.9% | 102% | 85% | 90.1% | 98.9 | 101% | 102 | 82.8 | 99.6% | 74.4% | 86.3%
15 | Nc1ncnc2nc(Br)[nH]c12 | 92.7% | 85.9% | 108 | 98% | 106% | 94.7 | 85.9 | 77.1% | 95.1% | 103% | 102% | 89.6% | 100% | 99.8 | 103% | 98.3 | 102 | 103% | 87.7% | 92.1%

Source: PubChem BioAssay (NCI)
